# Assay results from PubChem BioAssay (NCI).
# Several values for one entry are separate records, joined by “and”; a condition that tells them apart may be missing. Equal values may be shown once. About 83,000 compounds went through this panel and 20% of them were active in at least one assay; those are over-represented in the sample as a whole.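 Plates (96-well) were seeded with cells, treated with compound at one concentration, and incubated for 48 hours before percent growth was determined.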 Activity calls are given as the source filed them. How the source made its calls: active means growth percent below 10; inactive means the rest.
# Test system: TK-10 renal
# Assay: NCI-60 one-dose screen, 48 h (100 = growth as untreated, 0 = no growth, -100 = all killed)
# Conditions: 10 µM unless noted
row,SMILES,growth
1,CC1(C)CCC2(C(=O)O)C(O)CC3(C)C(=CCC4C5(C)CCC(OC6OCC(O)C(O)C6OC6OCC(O)C(O)C6OC6OCC(O)C(OC7OC(CO)C(O)C(O)C7O)C6O)C(C)(C)C5CCC43C)C2C1 (configuration not stated),116% [100 µM] (inactive) and 15.1% [100 µM] (inactive)
2,C=C(CO)C(=O)OC1CC(=C)C2CC(O)C(C)C2C2OC(=O)C(=C)C12 (configuration not stated),103% [100 µM] (inactive) and -92% [100 µM] (active)
3,C=CCO/N=C/c1cc(NC(=S)c2ccoc2C)ccc1Cl,-93.7% [100 µM] (active) and -93.1% [100 µM] (active)
4,O=C(O)CCCOc1cc(-c2ccccc2F)nc2cc3c(cc12)OCO3,53.8% [100 µM] (inactive) and 2.37% [100 µM] (active)
5,On1c(-c2ccccc2)nc2ccccc2c1=S,1.71% [100 µM] (active) and -38.8% [100 µM] (active)
6,CC1=CC[C@@H]2[C@@H](CC[C@@]2(C)O)C(C)(C)[C@H]1CC[C@@H]1[C@@]2(C)CCC(=O)C(C)(C)O[C@@H]2CC[C@]1(C)O,10.2% [100 µM] (inactive) and -99.3% [100 µM] (active)
7,CC1(C=O)CCC23COC4(CCC5C6(C)CCC(OC7OCC(OC8OC(CO)C(O)C(OC9OC(CO)C(O)C(O)C9O)C8OC8OCC(O)C(O)C8O)C(O)C7OC7OC(CO)C(O)C(O)C7O)C(C)(C)C6CCC5(C)C4(C)CC2O)C3C1 (configuration not stated),-87.3% [100 µM] (active) and -69.8% [100 µM] (active)
8,C=c1c2ccccc2oc2nc3[nH]c(N)c(C#N)c(N)c3c(=N)c12,43.9% [100 µM] (inactive) and -12.1% [100 µM] (active)
9,N=C1C(=N)c2ccccc2-c2ccccc21,51.2% [100 µM] (inactive) and 3.24% [100 µM] (active)
10,Cc1cc(O)c2c(c1)C(=O)C(c1c(C)cc3c(c1O)C(=O)C1OC1C3=O)=CC2=O (configuration not stated),-99.7% [100 µM] (active) and -86.5% [100 µM] (active)
11,C[C@@H]1CCC([C@@H](C)[C@H]2CC[C@H]3[C@@H]4CC[C@H]5C[C@@H](O)CC[C@]5(C)[C@H]4CC[C@]23C)=NC1,27.5% [100 µM] (inactive) and -69% [100 µM] (active)
12,Fc1cccc(F)c1C1SCc2nc3cc4ccccc4cc3n21 (configuration not stated),27% [100 µM] (inactive) and 34.3% [100 µM] (inactive)
13,CC(C)(C)N/N=C(/Cc1nc2c3c(ccc2[nH]c1=O)C(=O)c1ccccc1C3=O)C(=O)NC1=C(Cl)C(=O)c2ccccc2C1=O,59.3% [100 µM] (inactive) and -41.1% [100 µM] (active)
14,O=C(/C=C/c1ccccc1)CCC1C(=O)c2ccccc2C1=O,105% [100 µM] (inactive) and 77.6% [100 µM] (inactive)
15,COc1ccc2nc3c4c(nccc4c2c1)-c1ncccc1C3=O,-90.7% [50 µM] (active) and -100% [50 µM] (active)
16,COc1ccc(Nc2nc3ccc(C(F)(F)F)cc3nc2C(=O)O)cc1,-10.5% [100 µM] (active) and -93.8% [100 µM] (active)
17,S=C1NC2=C(COc3ccccc32)C(c2ccc(Cl)cc2)N1 (configuration not stated),-3.55% [100 µM] (active) and -100% [100 µM] (active)
18,CC1=C(Cl)C[C@@H](/C(C)=C\Cl)O[C@@]1(O)C(Br)Br,101% [100 µM] (inactive) and -87.5% [100 µM] (active)
19,CC1(C)CCC[C@]2(C)[C@@H](C=O)C(C=O)=CC[C@@H]12,-6.19% [100 µM] (active) and -33.3% [100 µM] (active)
20,COc1ccc2c(c1)C(N)=C(c1ccccc1)C2=O,99.7% [100 µM] (inactive) and 3.68% [100 µM] (active)
21,Cc1c2c(c(C)c3c[n+](C)ccc13)Oc1ccccc1O2,-2.16% [100 µM] (active) and -100% [100 µM] (active)
22,CC1OC(OC2C(OC3CCC4(C)C(CCC5(C)C4CC=C4C6CC(C)(C)CCC6(C(=O)O)CCC45C)C3(C)CO)OCC(O)C2O)C(O)C(O)C1O (configuration not stated),-92.1% [100 µM] (active) and -100% [100 µM] (active)
